Holding throughout (set-up): scale not given: direction of the effect not stated beside the values
Experiment [1] addresses Protein translocase subunit SecA (Escherichia coli (strain K12)) (UniProt P10408). Briefly: Assay to Identify E. coli SecA ATPase Inhibitors. The format is functional. The note with it: 30 µM.
The target in experiment [2] is T1, Ubiquitin-activating enzyme e1, putative (Leishmania donovani (strain BPK282A1)) (UniProt E9BSI1).
T1 sequence (whole entry): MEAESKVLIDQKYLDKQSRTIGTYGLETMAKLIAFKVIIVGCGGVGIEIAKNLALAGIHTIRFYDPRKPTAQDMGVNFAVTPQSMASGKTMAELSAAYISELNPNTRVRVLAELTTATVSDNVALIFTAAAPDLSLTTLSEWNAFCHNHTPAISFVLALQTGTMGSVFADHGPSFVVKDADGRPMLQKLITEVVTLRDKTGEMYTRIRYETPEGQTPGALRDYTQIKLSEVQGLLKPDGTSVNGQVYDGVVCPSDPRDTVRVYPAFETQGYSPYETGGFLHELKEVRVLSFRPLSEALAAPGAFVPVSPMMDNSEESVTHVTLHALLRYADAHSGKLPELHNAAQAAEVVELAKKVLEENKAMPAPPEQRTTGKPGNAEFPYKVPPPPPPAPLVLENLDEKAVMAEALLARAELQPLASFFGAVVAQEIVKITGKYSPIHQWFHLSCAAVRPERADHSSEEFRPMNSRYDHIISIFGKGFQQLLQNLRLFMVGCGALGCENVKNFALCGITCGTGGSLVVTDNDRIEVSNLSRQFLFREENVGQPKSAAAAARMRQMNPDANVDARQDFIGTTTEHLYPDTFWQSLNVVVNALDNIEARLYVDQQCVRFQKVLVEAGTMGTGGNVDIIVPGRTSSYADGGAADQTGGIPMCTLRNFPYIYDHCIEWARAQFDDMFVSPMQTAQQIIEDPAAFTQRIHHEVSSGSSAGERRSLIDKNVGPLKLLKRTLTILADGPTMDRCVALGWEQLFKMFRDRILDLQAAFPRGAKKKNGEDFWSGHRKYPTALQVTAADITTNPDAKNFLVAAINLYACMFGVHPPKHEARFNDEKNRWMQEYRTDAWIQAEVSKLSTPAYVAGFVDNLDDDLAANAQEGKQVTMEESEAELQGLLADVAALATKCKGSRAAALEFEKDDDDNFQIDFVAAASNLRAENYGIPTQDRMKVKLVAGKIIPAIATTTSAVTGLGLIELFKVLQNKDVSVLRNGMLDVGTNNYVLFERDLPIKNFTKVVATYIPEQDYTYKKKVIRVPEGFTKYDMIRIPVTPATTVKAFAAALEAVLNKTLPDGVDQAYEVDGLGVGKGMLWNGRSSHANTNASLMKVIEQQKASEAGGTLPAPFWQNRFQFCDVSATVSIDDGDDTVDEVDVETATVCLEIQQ
The experiment in a line: Leishmania donovani Ubiquitin Activating Enzyme (LdE1). The format is functional. The settings on record: 30 µM.

Experiment [3] concerns the target AMP-activated protein kinase, AMPK (Homo sapiens) (UniProt P54646+O43741+P54619+Q9UGJ0+Q9Y478+Q13131+Q9UGI9). Briefly: AMP-dependent Kinase enzyme assay. An in vitro enzyme assay that detects ADP turnover that is directly proportional to AMPK activity. This uses naive AMPK that is activated during the assay with MK-8722. In kind it is functional. The note with it: 30 µM.

The target in experiment [4] is Sialic acid-binding Ig-like lectin 9 (Homo sapiens) (UniProt Q9Y336). The experiment in a line: Hs-Siglec9 ALPHAscreen SOP 20170721. The note with it: 10 µM. For orientation: Alpha assays give light when donor and acceptor beads are brought close together.
Sialic acid-binding Ig-like lectin 9 (Homo sapiens), sequence (Q9Y336 whole entry): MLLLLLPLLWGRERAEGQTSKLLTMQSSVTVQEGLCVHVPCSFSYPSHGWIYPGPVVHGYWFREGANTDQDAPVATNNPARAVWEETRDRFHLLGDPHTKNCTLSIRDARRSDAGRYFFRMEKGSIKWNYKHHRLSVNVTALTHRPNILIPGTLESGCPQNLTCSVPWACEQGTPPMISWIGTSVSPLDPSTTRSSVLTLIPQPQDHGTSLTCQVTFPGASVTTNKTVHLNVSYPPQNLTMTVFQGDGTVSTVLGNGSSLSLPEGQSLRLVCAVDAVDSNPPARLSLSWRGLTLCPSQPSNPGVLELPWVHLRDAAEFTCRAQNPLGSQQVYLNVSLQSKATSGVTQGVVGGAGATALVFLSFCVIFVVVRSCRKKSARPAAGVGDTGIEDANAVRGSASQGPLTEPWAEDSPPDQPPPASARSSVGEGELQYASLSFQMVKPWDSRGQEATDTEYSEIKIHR
Another experiment has as its system Trypanosoma cruzi. The experiment in a line: Trypanosoma cruzi phosphomannomutase and mannose-1-phosphate guanylyltransferase assay. The format is functional. The note with it: 10 µM.
Experiment [5] deals with T2, Arginase-2, mitochondrial (Homo sapiens) (UniProt P78540).
T2 sequence (whole entry): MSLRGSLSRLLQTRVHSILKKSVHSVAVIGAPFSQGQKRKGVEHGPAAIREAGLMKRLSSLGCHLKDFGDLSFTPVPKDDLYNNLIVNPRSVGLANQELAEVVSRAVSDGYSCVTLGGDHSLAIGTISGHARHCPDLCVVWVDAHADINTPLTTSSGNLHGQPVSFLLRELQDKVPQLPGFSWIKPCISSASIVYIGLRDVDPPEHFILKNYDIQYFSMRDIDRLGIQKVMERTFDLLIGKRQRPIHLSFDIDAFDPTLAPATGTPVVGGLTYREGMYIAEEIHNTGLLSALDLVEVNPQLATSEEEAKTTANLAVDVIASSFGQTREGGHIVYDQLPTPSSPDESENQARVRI
The experiment in a line: in vitro enzyme assay to detect the production of urea directly proportional to the activity of Arginase II. Further: in the data most compounds retested in dose-response had high values. The note with it: 33.3 µM. The format is functional.

The target of experiment [6] is T3, Proteasome subunit beta (Trypanosoma cruzi) (UniProt O96673).
T3 sequence (whole entry): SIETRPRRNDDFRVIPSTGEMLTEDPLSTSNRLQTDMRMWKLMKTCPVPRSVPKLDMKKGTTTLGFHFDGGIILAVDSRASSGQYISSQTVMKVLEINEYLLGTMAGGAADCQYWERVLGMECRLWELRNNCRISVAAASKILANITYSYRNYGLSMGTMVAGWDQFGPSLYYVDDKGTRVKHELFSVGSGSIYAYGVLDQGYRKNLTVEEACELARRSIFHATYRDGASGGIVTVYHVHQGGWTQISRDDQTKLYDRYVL
The experiment in a line: Trypanosoma cruzi proteasome chymotrypsin-like activity (TcProtChymo) assay. Further: in the data most compounds retested in dose-response had high values. The settings on record: 9.37 µM. The format is functional.

The next experiment is filed under the species Homo sapiens. The experiment in a line: To identify inhibition of the IFN signalling (Jak-Stat) pathway via expression of an eGFP reporter gene under the control of an IFN-stimulated response element (ISRE) containing MxA promoter. The format is functional. The settings on record: 30 µM. In general terms: A reporter such as luciferase makes a cellular process visible.

In experiment [7] the target is T4, Tyrosyl-tRNA synthetase, putative (Trypanosoma cruzi (strain CL Brener)) (UniProt Q4DSP6).
T4 sequence (whole entry): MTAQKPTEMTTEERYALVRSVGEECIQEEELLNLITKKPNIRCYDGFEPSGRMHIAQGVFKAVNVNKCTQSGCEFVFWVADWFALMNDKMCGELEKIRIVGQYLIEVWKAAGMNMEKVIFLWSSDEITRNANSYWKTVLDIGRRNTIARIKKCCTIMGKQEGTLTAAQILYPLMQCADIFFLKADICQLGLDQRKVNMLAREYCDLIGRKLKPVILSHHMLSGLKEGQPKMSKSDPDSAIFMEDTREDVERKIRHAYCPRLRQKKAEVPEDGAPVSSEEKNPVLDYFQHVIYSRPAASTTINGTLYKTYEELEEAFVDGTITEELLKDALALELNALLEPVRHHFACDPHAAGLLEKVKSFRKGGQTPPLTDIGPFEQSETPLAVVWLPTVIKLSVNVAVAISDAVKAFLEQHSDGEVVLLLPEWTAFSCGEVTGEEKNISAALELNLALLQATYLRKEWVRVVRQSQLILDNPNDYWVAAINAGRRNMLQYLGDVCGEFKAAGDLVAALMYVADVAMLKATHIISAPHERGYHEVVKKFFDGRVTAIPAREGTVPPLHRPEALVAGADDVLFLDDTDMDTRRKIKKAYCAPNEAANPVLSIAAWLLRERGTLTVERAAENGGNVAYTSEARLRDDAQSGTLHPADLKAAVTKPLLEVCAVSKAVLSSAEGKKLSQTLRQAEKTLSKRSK
Briefly: Trypanosoma cruzi tyrosyl tRNA synthetase (TcYRS) _High Tyrosine SOP. Further: in the data most compounds retested in dose-response had high values. The format is functional. The settings on record: 30 µM.

Experiment [8] concerns the target T4, Tyrosyl-tRNA synthetase, putative (Trypanosoma cruzi (strain CL Brener)). Briefly: Trypanosoma cruzi tyrosyl tRNA synthetase (TcYRS) SOP. In kind it is functional. The note with it: 30 µM.
In experiment [9] the target is Chromo domain-containing protein 1 (Saccharomyces cerevisiae (strain ATCC 204508 / S288c) (Baker's yeast)) (UniProt P32657). The experiment in a line: ScCHD-1 Enzyme Inhibition Assay. Further: in the data most compounds retested in dose-response had high values. The format is functional. The note with it: 30 µM.
Chromo domain-containing protein 1 (Saccharomyces cerevisiae (strain ATCC 204508 / S288c) (Baker's yeast)), sequence (P32657 whole entry, the tested form may be a part): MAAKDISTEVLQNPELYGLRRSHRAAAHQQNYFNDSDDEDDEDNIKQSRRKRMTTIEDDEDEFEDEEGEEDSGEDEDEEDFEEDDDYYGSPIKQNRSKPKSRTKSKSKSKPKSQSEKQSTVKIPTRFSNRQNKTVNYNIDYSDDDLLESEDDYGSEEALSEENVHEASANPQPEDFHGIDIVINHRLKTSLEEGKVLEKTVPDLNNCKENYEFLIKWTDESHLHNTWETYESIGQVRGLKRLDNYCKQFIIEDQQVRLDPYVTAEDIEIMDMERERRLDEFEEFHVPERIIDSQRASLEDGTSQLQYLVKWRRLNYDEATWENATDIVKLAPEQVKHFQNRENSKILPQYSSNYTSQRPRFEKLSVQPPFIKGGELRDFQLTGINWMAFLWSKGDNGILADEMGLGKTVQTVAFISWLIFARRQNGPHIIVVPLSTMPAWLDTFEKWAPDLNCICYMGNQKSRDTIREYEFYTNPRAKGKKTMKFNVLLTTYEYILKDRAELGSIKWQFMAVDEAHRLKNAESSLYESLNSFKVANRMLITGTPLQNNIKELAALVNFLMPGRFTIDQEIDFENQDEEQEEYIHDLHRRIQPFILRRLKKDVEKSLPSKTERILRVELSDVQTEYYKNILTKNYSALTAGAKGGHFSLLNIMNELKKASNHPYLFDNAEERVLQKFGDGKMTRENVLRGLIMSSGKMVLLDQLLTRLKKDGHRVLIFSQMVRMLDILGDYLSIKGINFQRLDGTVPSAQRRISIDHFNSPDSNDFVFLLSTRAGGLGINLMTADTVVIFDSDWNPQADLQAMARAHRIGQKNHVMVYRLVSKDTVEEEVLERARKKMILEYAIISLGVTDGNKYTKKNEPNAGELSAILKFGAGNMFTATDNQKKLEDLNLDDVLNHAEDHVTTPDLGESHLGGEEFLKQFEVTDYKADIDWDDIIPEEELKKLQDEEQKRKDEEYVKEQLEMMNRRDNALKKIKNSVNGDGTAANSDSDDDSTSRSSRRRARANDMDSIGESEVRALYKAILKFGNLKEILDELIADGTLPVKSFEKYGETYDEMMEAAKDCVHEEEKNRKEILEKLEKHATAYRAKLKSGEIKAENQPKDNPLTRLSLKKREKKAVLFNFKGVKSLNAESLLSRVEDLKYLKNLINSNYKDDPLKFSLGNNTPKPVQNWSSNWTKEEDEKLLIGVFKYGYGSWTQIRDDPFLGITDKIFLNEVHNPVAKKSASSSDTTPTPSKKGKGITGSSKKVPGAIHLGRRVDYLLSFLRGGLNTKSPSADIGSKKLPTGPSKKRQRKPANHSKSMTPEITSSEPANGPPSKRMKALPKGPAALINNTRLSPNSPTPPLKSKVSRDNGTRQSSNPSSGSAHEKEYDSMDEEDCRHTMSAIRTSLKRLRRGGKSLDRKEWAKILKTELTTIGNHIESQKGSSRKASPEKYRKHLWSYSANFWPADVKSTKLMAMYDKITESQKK

SMILES strings stand for the structures. For some of these results: Measured potencies and affinities stand elsewhere.

Protein translocase subunit SecA (Escherichia coli (strain K12)), sequence (P10408 whole entry): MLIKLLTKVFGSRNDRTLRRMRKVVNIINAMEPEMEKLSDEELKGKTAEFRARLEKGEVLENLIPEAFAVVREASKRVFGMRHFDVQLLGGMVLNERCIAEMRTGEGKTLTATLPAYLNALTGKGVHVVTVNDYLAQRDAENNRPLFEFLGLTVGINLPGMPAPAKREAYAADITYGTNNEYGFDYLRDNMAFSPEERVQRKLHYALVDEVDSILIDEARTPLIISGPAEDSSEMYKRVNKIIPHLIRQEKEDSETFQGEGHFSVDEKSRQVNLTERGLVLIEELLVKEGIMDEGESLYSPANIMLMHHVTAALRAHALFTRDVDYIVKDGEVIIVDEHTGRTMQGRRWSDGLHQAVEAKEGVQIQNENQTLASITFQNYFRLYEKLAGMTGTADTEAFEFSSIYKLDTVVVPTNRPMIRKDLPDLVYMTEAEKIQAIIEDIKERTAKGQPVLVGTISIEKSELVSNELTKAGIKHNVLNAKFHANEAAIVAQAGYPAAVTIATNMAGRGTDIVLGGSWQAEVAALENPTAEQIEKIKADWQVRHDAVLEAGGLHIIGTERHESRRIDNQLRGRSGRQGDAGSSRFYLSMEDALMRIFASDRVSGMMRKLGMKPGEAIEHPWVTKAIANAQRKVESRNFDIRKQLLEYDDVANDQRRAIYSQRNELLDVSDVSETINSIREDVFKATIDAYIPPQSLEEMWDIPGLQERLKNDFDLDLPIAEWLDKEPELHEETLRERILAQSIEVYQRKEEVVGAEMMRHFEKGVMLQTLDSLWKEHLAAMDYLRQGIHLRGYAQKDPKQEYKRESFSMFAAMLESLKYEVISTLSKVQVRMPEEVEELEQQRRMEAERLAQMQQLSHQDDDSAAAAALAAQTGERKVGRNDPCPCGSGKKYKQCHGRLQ

In the case of `CC(C)(C)c1nnc(CN2CCN(CC(O)c3ccccc3)CC2)o1` (stereo unspecified), the Percent Effect was -4.73% in experiment [1]; 10.1% in experiment [2]; -1.08% in [3]; 7.24% in experiment [4]; 2.55% with Trypanosoma cruzi; 0% in experiment [5]. Besides, the Percent Effect is -6.31% in [6]; 10.4% in the experiment filed under Homo sapiens; 5.42% in experiment [7]; 16.5% in [8]; -5.94% in [9].

Consider `Cn1cnc(S(=O)(=O)NCCCN2CCCCCC2)c1Cl`, for which the Percent Effect in [1] is -4.4%; in experiment [2], 8.11%; in experiment [3], -5.51%; in experiment [4] it was 10.5%; in the experiment with Trypanosoma cruzi, -3.49%; in experiment [5] it was 1.6%. Moreover, the Percent Effect was 6.49% in experiment [6]; 4.76% in the experiment listed under Homo sapiens; 5.42% in experiment [7]; 6.17% in experiment [8]; -6.58% in experiment [9].

Consider `c1cnn(CC2CN(CCc3ccncc3)CCO2)c1` (stereo unspecified), for which the Percent Effect in experiment [1] is 1.49%; in [2], 13%; in [3] it was 1.87%; in [4], -13.5%; in the experiment with Trypanosoma cruzi it was -2.06%; in [5], 0.632%. The Percent Effect in experiment [6] was 6.22%; in the experiment listed under Homo sapiens, 32%; in experiment [7], 4.76%; in [8], 21.2%; in [9], -16.1%.

As for `COc1cccc(CN2CCCCCC2c2cccs2)c1O` (stereo unspecified), the Percent Effect was -0.394% in experiment [1]; 0% in experiment [2]; -1.74% in experiment [3]; -0.0415% in experiment [4]; -3.65% in the experiment with Trypanosoma cruzi; 4.52% in experiment [5]. Also, the Percent Effect is 15.8% in experiment [6]; 21.7% in the experiment listed under Homo sapiens; -1.06% in experiment [7]; 8.97% in experiment [8]; -5.25% in [9].

As for `CC(C(=O)NCc1ccnc(Oc2ccc(F)cc2)c1)n1cncn1` (stereo unspecified), the Percent Effect in [1] is -3.42%; in experiment [2] it was -54%; in experiment [3], -1.15%; in [4], 7.66%; with Trypanosoma cruzi it was 3.86%; in [5] it was 4.29%. Also, the Percent Effect was 9.31% in [6]; 0.85% in the experiment filed under Homo sapiens; 4.76% in experiment [7]; 14.6% in [8]; -1.39% in [9].

Take `O=C(c1cc(=O)[nH]c(=O)[nH]1)N1CCCCC1c1ccc(F)cc1` (stereo unspecified): the Percent Effect is 1.51% in experiment [1]; 4.17% in experiment [2]; 0.748% in [3]; -6.89% in [4]; -3.21% with Trypanosoma cruzi; 3.97% in experiment [5]. For the same compound, the Percent Effect in experiment [6] is 16.8%; in the experiment listed under Homo sapiens, -0.138%; in [7], 5.26%; in [8] it was 2.56%; in experiment [9] it was -2.94%.

Consider `Cc1nc(CN2CCN(C(=O)c3cc(C4CC4)on3)CC2)cs1`, for which the Percent Effect in experiment [1] was -6.45%; in experiment [2], 13%; in [3], 2.57%; in experiment [4] it was 3.64%; with Trypanosoma cruzi, -0.686%; in experiment [5], 5.68%. In addition, the Percent Effect in experiment [6] is 4.45%; in the experiment listed under Homo sapiens it was -4.72%; in [7], 4.76%; in experiment [8], 18.8%; in experiment [9] it was -6%.

In the case of `COc1ccc(-c2nc(CN3CC(n4cc(C)cn4)C3)no2)cc1`, the Percent Effect in experiment [1] is -4.92%; in [2], 10.4%; in experiment [3], -1.25%; in experiment [4] it was 16.8%; in the experiment with Trypanosoma cruzi, 4.03%; in [5], 88.3%. For the same compound, the Percent Effect in experiment [6] is 12%; in the experiment listed under Homo sapiens it was 12.7%; in [7] it was 6.45%; in experiment [8], 21%; in experiment [9], -9.02%.

As to `CN1[C@H](Cn2cncn2)C[C@@H]2CN(Cc3cccc(C#N)c3)CC[C@@H]21`, the Percent Effect was -1.53% in experiment [1]; 13.5% in experiment [2]; -0.719% in experiment [3]; -6.04% in [4]; 0% with Trypanosoma cruzi; -2.5% in experiment [5]. Moreover, the Percent Effect was 15% in experiment [6]; -2.04% in the experiment filed under Homo sapiens; 9.9% in experiment [7]; 13.4% in [8]; 2.31% in experiment [9].

`Cc1nc(CN2CCCC(Cn3cc(CCO)nn3)C2)c[nH]1` (stereo unspecified): the Percent Effect is -1.16% in experiment [1]; 0% in experiment [2]; -4.62% in [3]; 20.6% in [4]; 5.21% in the experiment with Trypanosoma cruzi; 0.952% in [5]. Moreover, the Percent Effect in experiment [6] is 5.17%; in the experiment filed under Homo sapiens, -10.1%; in experiment [7], 1.59%; in experiment [8] it was 9.76%; in [9], -7.08%.

For the compound `O=C(NCc1cccs1)C1CN(C(=O)c2cccs2)CC12CCOCC2` (stereo unspecified), the Percent Effect in experiment [1] is -3.46%; in [2], 8%; in experiment [3] it was 5.07%; in experiment [4], 1.33%; in the experiment with Trypanosoma cruzi, 0.193%; in experiment [5] it was -43.5%. The Percent Effect in experiment [6] is 14.4%; in the experiment listed under Homo sapiens, -4.96%; in experiment [7], 2.08%; in [8] it was -312%; in experiment [9] it was -2.49%.
